Test results: PubChem BioAssay (NCATS)
Records with an inconclusive call do not appear. Activity calls are given as the source filed them. Calls follow the shape of the dose curve; as a rule, active = well fitted inhibition curve with a large enough effect; inconclusive = small, poorly fitted or top-dose-only effect; inactive = flat fitted curve, though single readings scatter.

These compounds were tested against Calcium and integrin-binding protein 1 (Homo sapiens) (UniProt Q99828) (assay: Primary qHTS for Identification of Calcium Integrin Binding Protein 1 (CIB1) Competitor (AID 1508620;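 also: GST tagged CIB1 binding a fluorescein labelled alphaIIb integrin peptide tracer; top concentration of the series differs between compounds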)). Conditions: CIB1-GST / FITC-alphaIIb peptide fluorescence polarization; series mostly up to 114 µM; activity change, negative = inhibition: at the top concentration.
Sequence of Calcium and integrin-binding protein 1 (Homo sapiens) (Q99828 whole entry, looked up): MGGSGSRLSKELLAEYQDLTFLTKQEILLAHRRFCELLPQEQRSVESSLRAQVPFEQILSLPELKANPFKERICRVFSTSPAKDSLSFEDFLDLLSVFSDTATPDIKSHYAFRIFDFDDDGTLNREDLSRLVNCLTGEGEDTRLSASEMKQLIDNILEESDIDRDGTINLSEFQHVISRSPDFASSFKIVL
Procedure, shortened: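 Fluorescence polarization competition: CIB1-GST (1 uM final) preincubated with compound 15 min at room temperature, then FITC-labeled alphaIIb peptide (100 nM final) added for another 15 min. Polarization read at Ex 480/Em 540.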
% is scaled to controls: 0 for no effect and ±100 for the full control effect.

Compound	activity change, negative = inhibition
CN(C)C(=O)c1cccc(-c2csc(N3CCC(C(N)=O)CC3)n2)c1	2.55% (inactive)
CN(C)c1ccc(-c2cc(O)c3ncccc3c2)cc1	-14.2% (inactive)
Cc1ccnc(NC(=S)N[C@H]2CCN(c3cccc(C(F)(F)F)c3)C2)c1	-4.59% (inactive)
CC1=C(C(=O)Nc2ccc(Cl)cc2)C(c2ccccc2Br)N=C(Nc2nc3ccccc3o2)N1 (stereo not given)	0.736% (inactive)
CN1CCN(c2ccc(NC(=O)c3cccs3)cn2)CC1	-14.8% (inactive)
O=C(Nc1ccccc1)OCc1c(-c2ccccc2)no[n+]1[O-]	0.45% (inactive)
O=C(NCc1ccccc1)Nc1ncnc2c1C(c1ccccc1)c1c(ccc3ccccc13)O2 (stereo not given)	5.23% (inactive)
Cc1ccc(S(=O)(=O)N(C)c2cccc3cccnc23)cc1	2.24% (inactive)
Cc1cc(C)nc(NC(=S)N2CCN(c3ccc(F)c(F)c3)CC2)c1	-1.52% (inactive)
COc1cc(-c2nc(Nc3ccc(F)c(F)c3)c3ccccc3n2)cc(OC)n1	3.21% (inactive)
Cc1cc(C)nc(NC(=S)N2CCN(c3nc4ccccc4s3)CC2)c1	-3.82% (inactive)
O=C(O)c1ccc(CSc2nnc(-c3ccc([S+](=O)([O-])N4CCCC4)cc3)n2-c2ccccc2)cc1	-2.77% (inactive)
O=C(O)c1ccc(O)c2ncc(-c3ccc(N4CCOCC4)cc3)cc12	-15.3% (inactive)
CC(=O)Nc1sc2c(c1-c1ccc3nsnc3c1)CCNC2	-9.3% (inactive)
Cc1cc(NS(=O)(=O)Cc2ccc(NC(=O)Cc3ccc(Cl)c(Cl)c3)cc2)no1	-19% (inactive)
O=C(Nc1ccc(N2CCOCC2)c(F)c1)Nc1nnc(-c2ccncc2)s1	-7.05% (inactive)
Fc1cc(F)cc(Nc2nc(NC3CCCC3)nc(C3CO3)n2)c1 (stereo not given)	-3.61% (inactive)
COc1cc(-c2ccc3ncnc(N(C)Cc4csc(C)n4)c3c2)cc(OC)c1OC	6.38% (inactive)
CCOc1ccccc1-c1nnc2n1N=C(c1cc(OC)ccc1OC)CS2	2.98% (inactive)
CC1=C(C(=O)Nc2ccccc2)C(c2ccccc2Br)N=C(Nc2nc3ccccc3o2)N1 (stereo not given)	-0.072% (inactive)

Compound	activity change, negative = inhibition
Cc1ccc(-c2nccc(=O)n2CC(=O)NCCc2ccccc2)cc1	9.6% (inactive)
O=C1CCCC2=C1C(c1[nH]ncc1Cl)N=C(Nc1nc3cc(Cl)ccc3o1)N2 (stereo not given)	-5.19% (inactive)
CN(C)CCCNc1ccc(NC(=O)c2cccs2)cn1	0.751% (inactive)
OCC#CCSc1nnc(-c2cccc3ccccc23)o1	0.741% (inactive)
COc1cccc(S(=O)(=O)N2CCN(S(=O)(=O)c3ccc4c(c3)OCCO4)CC2)c1	1.72% (inactive)
N#Cc1nc(NCC(F)F)c2ncn(-c3cccc(Cl)c3)c2n1	-3.86% (inactive)
Fc1ccccc1N1CCN(c2nc(-c3cccs3)nc3ccccc23)CC1	-1.98% (inactive)
O=S1(=O)N=C(Oc2ccccc2F)c2ccccc21	-2.86% (inactive)
Cc1cc(C)nc(NC(=S)N2CCN(c3cccc(OC(F)F)c3)CC2)c1	-7.5% (inactive)
Cc1cc2c(s1)c1cnn(Cc3ccc(C(=O)O)cc3)c(=O)c1n2C	-13.3% (inactive)
Cc1noc(C)c1-c1cccc(-c2nn3c(=O)cc(N4CCNCC4)nc3s2)c1	-3.2% (inactive)
NC(=O)C1CCN(c2nc(-c3cccc4sc5ccccc5c34)cs2)CC1	-3.42% (inactive)
CCOC(=O)C1CCN(C(=O)C2(NC(=O)Nc3ccc(F)cc3F)CCCCC2)CC1	3.07% (inactive)
Cc1ccc(OCCn2c(CCNC(=O)/C=C/c3cccc(Br)c3)nc3ccccc32)cc1	27.5% (inactive)
Cc1cnc(-c2ccccc2C(C)O)nc1NCC1CCN(c2cccnc2)CC1 (stereo not given)	9.82% (inactive)
Fc1ccccc1-c1nc(NCc2ccc(-c3cccnc3)cc2)c2ccccc2n1	2.9% (inactive)
CC(C)(C)OC(=O)NCCOCCOCCOc1cccc(-n2ncc3c2CCCC3NC(=O)c2ccccn2)c1 (stereo not given)	-1.9% (inactive)
CC(=O)c1ccc(N2CCN(S(=O)(=O)c3ccc4[nH]c(=O)[nH]c4c3)CC2)cc1	36% (inactive)
CC(=O)N1CCN(c2ccc(NCc3ccc(Br)o3)cc2)CC1	-4.72% (inactive)
O=C(OCC#CCSc1nnc(-c2cccc3ncccc23)o1)c1ccc(F)cc1	4.08% (inactive)
